The results in this text go back to PubChem BioAssay AID686978 (National Center for Advancing Translational Sciences (NCATS), 2013).

About 64,000 (15%) of roughly 420,000 compounds were called active. Not shown: some 27% with an inconclusive outcome. The call rests on the fitted dose curve; in most records, active means well fitted inhibition curve with a large enough effect; inconclusive means small, poorly fitted or top-dose-only effect; inactive means flat fitted curve, though single readings scatter. Only a sample is shown. A call without a number means that no potency is given here.
Potency means the concentration at half of the fitted maximal effect.

The nature of the experiment: qHTS for Inhibitors of human tyrosyl-DNA phosphodiesterase 1 (TDP1): qHTS in cells in absence of CPT. Further: nearly all actives have a fitted effect of over 55% in size. The conditions noted are these: DT40 Tdp1-/- hTDP1 cells, no CPT, ATP luminescence, 48 h; activity change, negative = growth inhibition: at 46.2 µM (top of the series). Put shortly:
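Growth kinetics read by CellTiter-Glo luminescence after ≥48 hr at 37 °C. Cells: DT40 Tdp1-/- stably carrying human TDP1, 400 per well, compound exposure in the absence of CPT (DMSO vehicle).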
On to `CN(C(=O)CSc1nnc(Nc2ccccc2)s1)C1CCS(=O)(=O)C1` (stereo unspecified), for which the Potency entry was “inactive”.

As to `CCOC(=O)N1CCN(C(=O)Cn2cnc3ccccc3c2=O)CC1`, the Potency entry was “inactive”.

Consider `Nc1c(N(CCO)C(=O)C2CCCCC2)c(=O)[nH]c(=O)n1Cc1ccccc1`, for which the Potency result was “inactive”.

As for `Cc1nn(-c2ccccc2)c(C)c1/C=N/NC(=O)CSc1nc2ccccc2c(=O)n1-c1ccccc1`, the Potency was 18.4 µM (active).

Take `COC(=O)c1nc(NC(=O)c2ccc(Cl)cc2)n[nH]1`: the Potency entry is “inactive”.

On to `CCOC(=O)CC1C(=O)NCCN1c1nc2c(C)cccn2c(=O)c1/C=C1\SC(=S)N(C(C)CC)C1=O` (stereo unspecified), for which the Potency was 18.4 µM (active).

Take `COc1cccc(NC(=S)N(Cc2ccc(C)cc2)Cc2ccccn2)c1`: the Potency result was “inactive”.

For `O=C(c1cccc(Cl)c1)N1CCN(CCc2ccncc2)CC1`, the Potency entry is “inactive”.

With `O=C(O)CSCNC(=O)CC12CC3CC(CC(C3)C1)C2`, the Potency entry is “inactive”.

`CSc1ncccc1C(=O)NCc1ccccc1Cl`: the Potency result is “inactive”.

On to `O=C(NN=Cc1ccccc1O)NN=Cc1ccccc1O`, for which the Potency is 5.8 µM (active).

Consider `Nc1nc(N)c(N=O)c(N)n1`, for which the Potency entry was “inactive”.

Take `CC1(C(=O)NS(=O)(=O)c2ccc(C#N)cc2)CCN1C(=O)c1ccc(C2CCCCC2)cc1` (stereo unspecified): the Potency entry was “inactive”.

As for `Cc1cccc(NS(=O)(=O)c2ccc(-c3cnc(C4CC4)o3)cc2)c1`, the Potency is 0.58 µM (active).

For `COc1ccc(/C=N/Nc2nc3ccccc3c(=O)[nH]2)cc1`, the Potency entry is “inactive”.

As to `COc1ccc(N(Cc2cc3cc(OC)ccc3[nH]c2=O)S(C)(=O)=O)cc1`, the Potency entry was “inactive”.

On to `NS(=O)(=O)c1ccc(NC(=S)N2CCCC2)cc1`, for which the Potency entry was “inactive”.

Consider `CCOC(=O)N1CCC(NC(=O)CCc2ccccc2)CC1`, for which the Potency result is “inactive”.

Regarding `CCOC(=O)Nc1ccc2c(c1)N(C(=O)CCCl)c1ccccc1[S@]2=O`, the Potency is 3.66 µM (active).

For the compound `CC(C)CNC(=S)NNC(=O)c1nn(C)cc1Cl`, the Potency result is “inactive”.

Regarding `O=C(Cn1cnc2ccccc2c1=O)NCC1COc2ccccc2O1` (stereo unspecified), the Potency result is “inactive”.

For the compound `Cc1nnc(N/N=C/c2cccs2)[nH]c1=O`, the Potency result is “inactive”.

For the compound `O=CN1CCN(C(=O)c2ccc(Br)o2)CC1`, the Potency result was “inactive”.

As to `CCOC(=O)c1ccc(NC(=O)CSc2nnc(COc3ccccc3OC)n2C)cc1`, the Potency result was “inactive”.

With `COc1cccc(NC(=O)NCc2ccc(F)cc2)c1`, the Potency entry was “inactive”.

Turning to `CCOC(=O)C1C(c2ccc(O)cc2)NC(=O)NC1(O)C(F)(F)F` (stereo unspecified), the Potency result is “inactive”.

For `O=C(Cn1ccc(=O)[nH]c1=O)Nc1ccc(C(=O)O)c(O)c1`, the Potency entry is “inactive”.

As for `CC(CCN1CCN=C1N(C)C)c1ccccc1` (stereo unspecified), the Potency result is “inactive”.

For the compound `NS(=O)(=O)c1ccc(N2C(=O)C3C4CC(C(Br)C4Br)C3C2=O)cc1` (stereo unspecified), the Potency result is “inactive”.

In the case of `Cc1ccc(OC(=O)c2cncc(Br)c2)c(C)c1`, the Potency result is “inactive”.

Take `Cc1cc(C)cc(NS(=O)(=O)c2ccc(Oc3ncc(C(F)(F)F)cc3Cl)cc2)c1`: the Potency is 13 µM (active).

With `COc1cc(NC(=S)N2CCCC(C)C2)cc(OC)c1OC` (stereo unspecified), the Potency entry was “inactive”.

With `CN1CCC(N(C)S(=O)(=O)c2ccc(NC(=O)c3cccc(C#N)c3)cc2)CC1`, the Potency entry was “inactive”.

As to `COc1ccc(NC(=S)N2N=CCC2c2ccccc2)cc1` (stereo unspecified), the Potency result is “inactive”.

As for `O=C(CNS(=O)(=O)c1ccc(Br)s1)NCc1ccc2c(c1)OCO2`, the Potency result is “inactive”.

As for `Cc1ccc(C)c2sc(NC(=O)c3ccc(S(=O)(=O)N4CCCC4)cc3)nc12`, the Potency was 29.1 µM (active).

As for `Cc1nn(C(C)C(=O)N2CCOCC2)c(=O)c2nn(-c3ccccc3)c(C)c12` (stereo unspecified), the Potency result is “inactive”.

For the compound `COc1ccc(-c2c(C)nn3c(N4CCC(C(=O)NCCC(C)C)CC4)cc(C)nc23)cc1OC`, the Potency result was “inactive”.

On to `O=C(CCc1ccccc1)Nc1nn[nH]n1`, for which the Potency result was “inactive”.

For the compound `CNc1nccc(-c2ccc(Cl)cc2)c1C#N`, the Potency result is “inactive”.

Turning to `NS(=O)(=O)c1ccc(CCNC(=O)COC(=O)COc2cccc(C(F)(F)F)c2)cc1`, the Potency entry was “inactive”.

For `Cc1ccc(S(=O)(=O)CCC(=O)OCc2ccccc2)cc1`, the Potency entry is “inactive”.

`O=C(O)c1cccc(S(=O)(=O)Nc2ccc(O)cc2Sc2nc3ccccc3s2)c1`: the Potency result is “inactive”.

Turning to `O=S(=O)(NC1CCCCC1)c1ccc(F)c2ccccc12`, the Potency entry is “inactive”.

Regarding `CCOC(=O)c1c(S(=O)(=O)N2CCC(C(=O)NCc3ccccc3OC)CC2)c(C)n(C)c1C`, the Potency result is “inactive”.

For `N#C/C=C/N1CCN(Cc2ccc3c(c2)OCO3)CC1`, the Potency entry was “inactive”.

As for `CC(=O)c1c(N2CCN(c3ccc(F)cc3)CC2)nc(=S)n(-c2ccccc2)c1C`, the Potency was 20.6 µM (active).

As for `Cc1ccc(-c2cc(C(=O)Nc3nn[nH]n3)c3ccccc3n2)c(C)c1`, the Potency entry was “inactive”.

`C#CCNC(=O)C[C@@H]1C[C@@]2(C(=O)OCC)CCCC=C2N(Cc2ccco2)C1=O`: the Potency entry was “inactive”.

On to `COc1cccc(NC(=O)N2CCC(NC(=O)C(Cc3cccc(C)c3)NC(C)=O)CC2)c1` (stereo unspecified), for which the Potency result was “inactive”.

With `Cc1ccc(-c2c(N)nc3ncccn23)cc1`, the Potency result was “inactive”.

Take `Cc1ccc(C)n1-c1nnc(N2CCC(C(=O)NCc3ccccc3Cl)CC2)s1`: the Potency is 18.4 µM (active).

On to `CCOC(=O)C1=C(c2ccc(OC)cc2)C(=O)c2ccccc2C1=O`, for which the Potency was 1.46 µM (active).

On to `O=C(Nc1ccc2nc(SCC(=O)N3CCCc4ccccc43)sc2c1)c1ccc(F)cc1`, for which the Potency was 2.91 µM (active).

Consider `Cc1cccc(NC(=O)c2cccc(C(=O)Nc3cccc(C)c3C)n2)c1C`, for which the Potency result is “inactive”.

As to `CC(=O)C[C@@H]1OC[C@H](C)N1S(=O)(=O)c1ccc(C)cc1`, the Potency result was “inactive”.

Regarding `O=C1NS(=O)(=O)c2ccccc21`, the Potency entry is “inactive”.

As to `COc1ccc(CCNC(=O)CN(c2ccccc2)S(C)(=O)=O)cc1OC`, the Potency result is “inactive”.

In the case of `CCN(c1ccccc1)S(=O)(=O)c1cccc(C(=O)O)c1`, the Potency result is “inactive”.

For the compound `COCCCNC(=O)CNC(=O)c1nn(-c2ccc(OC)cc2)c(=O)c2ccccc12`, the Potency entry is “inactive”.

Regarding `N#CCCN(C(=O)COC(=O)c1ccc(S(=O)(=O)N2CCCCCC2)cc1)c1ccccc1`, the Potency result is “inactive”.

As to `O=S(=O)(c1ccc(Cl)cc1)c1nc(-c2ccco2)oc1N1CCCCC1`, the Potency is 23.1 µM (active).

With `O=C(NCC1CCCO1)/C(=C/c1ccc(Cl)cc1)NC(=O)c1ccccc1` (stereo unspecified), the Potency entry was “inactive”.

Regarding `CC(=O)c1ccc(S(=O)(=O)NCCC(=O)N2CCN(c3ccccn3)CC2)cc1`, the Potency result is “inactive”.

`CSc1nnc(CNC(=O)c2ccccc2)n1-c1ccc(F)cc1`: the Potency entry was “inactive”.

Consider `COc1ccc(NC(=O)CCN2C(=O)/C(=C/c3ccc4c(c3)OCO4)SC2=S)cc1`, for which the Potency entry is “inactive”.
